Screening results (PubChem)
This is a sample that favours compounds with a hit; in the whole collection about 19% have one here.
LASV entry inh = Lassa virus entry inhibition | Lassa virus pseudotype entry inhibition, cell reporter | Potency, µM (series often up to 37.9 µM), hits mostly inhibitors | 1.2% of 300,000 active | AID 540256; calls by dose curve; tested in HEK293 cells; note: nearly all actives have a fitted effect of over 50% in size
Marburg entry inh = inhibitors of Marburg virus binding or cell entry. Potency, µM (top dose mostly 37.8 µM), most hits filed as inhibitors. AID 540276. 1.8% of 300,000 active. Marburg virus pseudotyped entry inhibition, cell reporter; calls by dose curve; tested in HEK293 cells
Pf growth 96h = P. falciparum growth inhibition at 96 hours; P. falciparum luciferase reporter growth, 96 h; Potency, µM (highest dose often 28.7 µM), most hits filed as inhibitors; 6.9% of 320,000 active; AID 504834
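Luminescence readout: decreased luciferase signal marks inhibited growth of reporter-expressing P. falciparum in infected red cells (2% hematocrit, 0.05% parasitemia final), exposed to compound two generations (96 h, 37 C, 5% CO2).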
Pf growth 48h = P. falciparum growth inhibition at 48 hours (one generation); P. falciparum luciferase growth in erythrocytes, 48 h; Potency, µM (highest dose often 28.7 µM), hits mostly inhibitors; 5.9% of 310,000 active
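Cell-based growth assay: transgenic P. falciparum expressing firefly luciferase, cultured in red cells within RPMI 1640 containing 0.5% w/v Albumax, 24 mM bicarbonate and gentamycin. A drop in luciferase activity indicates inhibition.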
CHX counter = affects cycloheximide protein synthesis inhibition readout, counter-screen; 12% of 300,000 active; cell reporter, cycloheximide protein synthesis inhibition counterscreen; AID 2314; max response, %; in the data active = max response mostly above about 13%, no sharp cut-off; inactive = mostly below about 14%; note: read at 38.3 µM for the half of the compounds with a filed dose
Shiga inhibitor = blocks Shiga toxin action in Vero cells. inhibition, % at 38.7 µM. AID 2315. 9.2% of 290,000 active. Vero cells, Shiga toxin protein synthesis inhibition reporter; in the data active = inhibition mostly above about 28%, no sharp cut-off; inactive = mostly below about 43%
Numbers stand for hits; - = inactive; ? = inconclusive; . = no result shown; + = active, no number; [ ] = remark or other dose. Unless noted, calls come from the whole dose curve; as a rule, active = well fitted inhibition curve with a large enough effect; inconclusive = small, poorly fitted or top-dose-only effect, or another doubt; inactive = no such curve, though single readings can be large or run the other way.

SMILES	LASV entry inh	Marburg entry inh	Pf growth 96h	Pf growth 48h	CHX counter	Shiga inhibitor
O=C(CCCOc1ccc(Br)cc1)Nc1ccc(S(=O)(=O)N2CCOCC2)cc1	?	-	8.3µM	?	.	.
Cc1ccccc1CN(C)C(=O)[C@H](Cc1ccccc1)NC(=O)c1ccco1	.	.	8.3µM	?	.	.
Cc1cccc(Nc2nc(N3CCCCC3)nc(N3CCCCC3)n2)c1	?	?	-	?	-	-
Cc1nc2cc(C(=O)N3c4ccccc4CC3C)ccc2s1 (stereo unspecified)	?	?	?	?	-	-
NS(=O)(=O)c1ccc(NC(=S)N2CCN(S(=O)(=O)c3ccc(F)cc3)CC2)cc1	-	-	-	?	-	-
O=C(Cn1c2[n+](c3ccc(C(F)(F)F)cc31)CCCCC2)Nc1ccc(Br)cc1	-	-	10µM	10µM	-	-
CCC(C)NS(=O)(=O)c1ccc(NC(=O)C(Sc2ccccc2)c2ccccc2)cc1 (stereo unspecified)	13µM	?	-	?	-	-
CCC(C(=O)Nc1c2c(nn1C(C)(C)C)CS(=O)(=O)C2)c1ccccc1 (stereo unspecified)	-	-	-	-	-	-
Cc1ccc(NC(=O)c2cccc3cccnc23)cc1	-	-	-	-	35.4	110.6
Cc1ccc(Sc2c([N+](=O)[O-])c(C)nn2C)cc1	-	-	-	-	-	-
COc1cccc(NC(=O)c2ccc3c(c2)OCO3)c1	.	.	9.3µM	-	32	63
Cc1ccc(CN2CCSc3ccc(C(=O)NCCCN4CCN(C)CC4)cc32)cc1	.	.	?	14.7µM	-	-
C=C(C)C(=O)OCC(C)C	.	.	-	-	.	.
CC1CC(C(F)F)n2nc(C(=O)O)cc2N1 (stereo unspecified)	-	-	-	.	-	-
COc1ccc(N2C(=O)[C@@H]3[C@H](C2=O)[C@H](C(=O)c2ccc(OC(C)=O)cc2)N2N=CC=C[C@@H]32)cc1	?	-	-	-	14	38
CCOc1cc2c(cc1OCC)C(C(=O)O)C(c1cc(OC)c(OC)c(OC)c1)N(C)C2=O (stereo unspecified)	-	-	?	?	-	-
Cc1nc(C(C)(C)O)n(-c2ccccc2)n1	-	-	.	-	-	-
CC(CC(=O)Nc1ncc([N+](=O)[O-])s1)c1ccccc1 (stereo unspecified)	?	?	-	-	25.7	87.3
COc1ccc(OCc2csc(N)n2)cc1	-	?	-	-	36	86
Cc1ccc(Nc2nc3c(c(=O)[nH]c(=O)n3C)n2Cc2ccc(F)cc2)cc1	-	-	-	?	13	26
COc1cccc(CNC(=O)CSc2nc(=O)n(Cc3ccncc3)c3c2CCC3)c1	-	-	?	10µM	.	.
CCOC(=O)c1cc2c(ccn2C)n1CC(=O)N(Cc1ccccc1)c1ccc(F)cc1	?	?	-	?	-	-
O=C(NNC(=O)c1ccccc1OCc1ccccc1Cl)c1csc(N2CCOCC2)n1	.	.	?	?	10.1	-
CC(C)CC(=O)/C(=C\c1ccc(Cl)cc1Cl)n1cncn1	0.58µM	?	?	?	-	-
CCOc1ccc(NC(=O)CN2C(=O)c3ccccc3C2=O)cc1	.	.	?	-	-	-
SMILES	LASV entry inh	Marburg entry inh	Pf growth 96h	Pf growth 48h	CHX counter	Shiga inhibitor
COC(=O)c1cc(NC(=O)c2ccc(C)cc2)c(=O)oc1C	-	-	-	-	24.8	-
CCN(CC)c1ccc(/C=N/NC(=O)CCC(=O)NCc2ccccc2)c(O)c1	?	?	?	13µM	-	-
CC(C)(C)c1ccc(C(=O)NCC2CCCN2S(=O)(=O)c2ccccc2)cc1 (stereo unspecified)	?	?	13µM	9.3µM	.	.
CC12CN3CC(C)(CN(C1)C3c1ccc3ccccc3c1O)C2=O (stereo unspecified)	-	-	-	-	-	-
Cc1cc(=O)oc(C)c1C(=O)NCCc1ccccc1	-	-	?	.	-	-
CC/C(=N\NC(=O)Nc1nonc1N)c1ccc(OC)c(OC)c1	-	-	-	-	-	-
Cc1c(Br)c([N+](=O)[O-])nn1CC(=O)NCc1ccccc1	.	.	-[5.75 µM]	-[5.75 µM]	-	-
O=C(/C(=C(\[O-])c1ccccc1)[n+]1ccc2ccccc2c1)c1ccccc1	-	-	13µM	?	26	+
